IMPase Li cell: cell-permeable IMPase inhibitors with lithium potentiation; CHO-M1 cells, IP1 TR-FRET (IP-One), carbachol + lithium; Potency, µM (series often up to 59.4 µM), hits mostly inhibitors; hit rate 0.35% among 210,000; AID 1457; active means well fitted curve in the direction sought with a large enough effect; inconclusive means small, poorly fitted or top-dose-only effect, or another doubt; inactive means no such curve, though single readings can be large; an effect the other way counts as inactive or inconclusive;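 further: IP1 builds up when IMPase is blocked and the TR-FRET signal falls; nearly all actives have a fitted effect of over 50% in size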
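CHO-M1, 2000 cells/well, 16–30 h culture; cpd + low Li+, 30 min 37C; lysis with d2-IP1/Eu-anti-IP1 Ab, 10 min RT; TR-FRET 665/620 ratio and 620 channel; AC50 via Hill.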
PNC assembly inh: inhibitors of perinucleolar compartment assembly; PC3M PTB-GFP, PNC prevalence imaging, 16 h; stronger effect = lower value; activity change (PNC), negative = inhibition, % at 10 µM; hit rate 3.1% among 140,000; AID 2417;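 active means readout at or below -70, meaning at least 70% loss of cells showing the perinucleolar compartment, a nuclear body marking cancer cells; inconclusive means readout between -30 and a set limit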
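PC3M cells stably expressing PTB-GFP, 750–1000 cells/well, treated 16 h at 37 °C with compound (23 nl of library stock), in duplicate. After paraformaldehyde fixation and Hoechst stain, imaged at 20x; PNC prevalence scored by image analysis.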
NPSR antag: blocks cAMP signaling of the human neuropeptide S receptor; AID 1461; hit rate 1% among 220,000; CHO-NPSR cells, cAMP TR-FRET, antagonist mode; Potency, µM (doses to about 38.3 µM), usual class: inhibitors; active means well fitted curve in the direction sought with a large enough effect; inconclusive means small, poorly fitted or top-dose-only effect, or another doubt; inactive means no such curve, though single readings can be large; an effect the other way counts as inactive or inconclusive; further: nearly all actives have a fitted effect of over 50% in size
ALDH1A1 inh: blocks purified human ALDH1A1 activity. P00352. Purified ALDH1A1, NADH fluorescence, propionaldehyde substrate. Potency, µM (titrated, usually from 75.3 µM), usual class: inhibitors. hit rate 7.3% among 220,000
Target sequence (P00352 whole entry, looked up): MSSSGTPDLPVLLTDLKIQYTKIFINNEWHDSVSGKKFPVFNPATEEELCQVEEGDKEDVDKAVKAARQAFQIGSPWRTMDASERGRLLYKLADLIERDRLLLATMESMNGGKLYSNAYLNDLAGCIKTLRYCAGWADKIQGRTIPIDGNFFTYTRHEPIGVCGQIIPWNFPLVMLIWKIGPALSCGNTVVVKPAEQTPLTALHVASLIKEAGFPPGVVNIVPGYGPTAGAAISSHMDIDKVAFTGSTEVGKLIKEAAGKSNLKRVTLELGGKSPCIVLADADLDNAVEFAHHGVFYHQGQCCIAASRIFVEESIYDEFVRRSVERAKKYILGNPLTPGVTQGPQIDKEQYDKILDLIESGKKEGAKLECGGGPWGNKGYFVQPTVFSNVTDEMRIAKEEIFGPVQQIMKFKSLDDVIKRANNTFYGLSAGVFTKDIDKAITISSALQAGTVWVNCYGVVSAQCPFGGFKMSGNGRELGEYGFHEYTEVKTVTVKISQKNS
HPGD block: inhibitors of human 15-hydroxyprostaglandin dehydrogenase (HPGD). P15428. purified HPGD, NADH fluorescence kinetic, PGE2 substrate. Potency, µM, most hits filed as inhibitors. hit rate 4.3% among 150,000. AID 894
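20 nM HPGD preincubated 15 min at room temperature with compound in 50 mM Tris-HCl pH 8, 0.01% Tween 20. Started with 1 mM NAD+ and 30 uM prostaglandin E2; NADH fluorescence (360/450 nm) read 5 times over 30-s intervals, last minus first.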
IMPase inh: cell-permeable inhibitors of inositol monophosphatase (IMPase). P97697. 120,000 tested, under 10 active. AID 901. inhibition (IP1 accumulation), % at 46.1 µM. CHO-M1 cells, IP1 accumulation, HTRF TR-FRET ratio; active means well fitted curve in the direction sought with a large enough effect in the signal ratio, not every such curve was filed as active; inconclusive means small, poorly fitted or top-dose-only effect, or a change in a side signal; inactive means no such curve, though single readings can be large or run the other way; the % refers to the signal ratio;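 further: cells stimulated with carbachol in lithium chloride buffer; higher means more IMPase inhibition seen as more IP1 and lower FRET ratio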
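In this qHTS, compounds (final up to 46 uM) act on CHO-M1 cells that are then activated through the M1 receptor with carbachol, in pH 7.4 buffer containing 50 mM LiCl, for 30 min. IP1 accumulation is quantified by the IP-One immunoassay.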
Numbers stand for hits; i = inactive; ? = inconclusive; nt = no result shown; [ ] = another dose, or the depositor's remark. Rows were chosen to be rich in hits. Some 11% of all compounds tested hit in one or more screens of this group. Unless noted, the call rests on the fitted dose curve; in most records, active means well fitted inhibition curve with a large enough effect (not every such curve was filed as active); inconclusive means small, poorly fitted or top-dose-only effect, or another doubt; inactive means no such curve, though single readings can be large or run the other way.

SMILES	IMPase Li cell	PNC assembly inh	NPSR antag	ALDH1A1 inh	HPGD block	IMPase inh
CC1=NN(c2ccccc2)C(=O)C1c1ccccc1 (configuration not stated)	i	-91	i	i	i	nt
COc1cccc(C2C(C(=O)c3cc4ccccc4o3)=C(O)C(=O)N2c2cc(C)on2)c1OC (configuration not stated)	11µM	i	3.2µM	?	i	?
N#Cc1c(NC(=O)COC(=O)c2ccc(F)cc2)sc2c1CCC2	i	i	i	i	i	i
Fc1cccc(CSc2nc3ncccc3[nH]2)c1	i	i	i	?	17.8µM	i
Cc1cccc(OCC(=O)Nc2ccc(S(=O)(=O)N3CCN(C)CC3)cc2)c1	i	?	i	i	i	i
CCN(CC)NC(=S)Nc1ccccc1	i	i	i	i	i	i
COCCN1C(=O)C(O)=C(C(C)=O)C1c1ccc(F)cc1 (configuration not stated)	?	i	i	14µM	?	i
COc1cccc(NC(=O)CN2CCN(S(=O)(=O)c3ccc(C(C)C)cc3)CC2)c1	i	i	i	22.4µM	i	i
O=C(O)c1ccc2c(=O)n(-c3ccc(F)cc3)c(=S)[nH]c2c1	nt	nt	i	i	nt	nt
CCCCn1c(SCc2nnc(-c3ccccc3)o2)nc2c1c(=O)n(C)c(=O)n2C	i	?	i[7.67 µM]	i	?	i
COC(=O)c1ccccc1S(=O)(=O)N1CCc2nc(-c3ccc(OC)cc3C)c3c(c2C1)CO[C@@H](c1ccccc1)C3	i	nt	nt	4µM	i	nt
O=C(CN1CCC(NC(=O)c2ccccc2F)CC1)Nc1ccc2c(c1)OCCO2	i	nt	i	13µM	nt	nt
NNC(=O)c1sccc1OCc1ccc(Cl)cc1Cl	i	nt	i	3.55µM	nt	nt
CCCCc1cc2c(cn1)=C(OC(=O)c1ccco1)C(C)(OC(=O)CC)C(=O)C=2 (configuration not stated)	i	nt	nt	2µM	i	nt
CS(=O)(=O)N1CCN(Cc2ccccc2C(F)(F)F)CC1	i	i	?	i	i	i
COc1ccccc1NC(=S)N(Cc1ccc(C(=O)O)cc1)Cc1ccc(OC)c(OC)c1	i	nt	i	i	nt	nt
CCC(Oc1ccccc1)C(=O)Nc1nnc(C(F)(F)F)s1 (configuration not stated)	i	?	i	i	i	i
COc1ccc(S(=O)(=O)N2CCOCC2)cc1NC(=O)COc1ncnc2ccccc12	i	i	i	?	i	nt
CCOC(=O)/C=c1\s/c(=C\c2ccc(C(F)(F)F)cc2)c(=O)n1CC(=O)NCc1ccco1	i	i	i	i	i	i
Cc1nc2ncnn2c(N2CCCC(C(=O)Nc3ccc4c(c3)CCC4)C2)c1C (configuration not stated)	i	i	i	?	28µM	i
N#Cc1c(NC(=O)COC(=O)c2ccc(S(=O)(=O)N3CCCC3)cc2)sc2c1CCCCC2	nt	i	i	10µM	nt	i
Cc1cccc(-n2c(=S)[nH]c3sc4c(c3c2=O)CCc2ccccc2-4)c1	i	nt	i	3.2µM	nt	nt
CCOC(=O)C1CCN(c2c(NCc3ccc(C(=O)NC4CCCC4)cc3)c(=O)c2=O)CC1	i	i	i	i	2µM	i
O=C(NCC1CCCO1)/C(=C\c1ccc(Cl)cc1)NC(=O)c1ccccc1 (configuration not stated)	i	?	i	i	i	i
O=C(CSC1=NCCS1)N1CCc2ccccc21	i	?	i	i	i	i
SMILES	IMPase Li cell	PNC assembly inh	NPSR antag	ALDH1A1 inh	HPGD block	IMPase inh
CCC(NC(=O)c1ccccc1O)c1ccccc1 (configuration not stated)	i	-109	i	?	?	i
COc1ccc(-c2csc(NC(=O)C3CCCO3)n2)cc1 (configuration not stated)	i	i	i	22µM	?	i
COc1ccccc1-c1ccc2ncnc(NCc3ccccc3)c2c1	i	nt	nt	?	nt	nt
O=C(NCCCNC(=O)c1cccs1)c1cccs1	i	?	i	i	i	i
COc1cccc(-c2nc(Cc3ccc(OC)c(OC)c3)no2)c1	i	i	i	i	?	i
Cc1nnc(-c2ccc(Oc3ccc(Cl)cc3)c([N+](=O)[O-])c2)o1	i	i	i	i	?	nt
Cc1ccccc1C(=O)NC(=S)Nc1ccccc1N1CCCC1	i	nt	i	25µM	nt	nt
Fc1ccccc1NC(=S)NCc1ccc2c(c1)OCO2	i	i	i	i	i	nt
Cc1ccc(C)c(C(=O)CSc2n[nH]c(C(C)C)n2)c1	i	i	i	i	16µM	i
CSc1ncccc1C(=O)OCc1ccccc1	i	i	i	i	i	i
COc1cccc(OC)c1C(=O)N1CCN(S(=O)(=O)c2ccccc2)CC1	i	-98.7	i	i	i	i
CC(/C=N/n1c(-c2ccc(C)cc2)n[nH]c1=S)=C\c1ccco1	i	i	i	?	2.5µM	i
CN(C)c1nc(Cl)nc(N(C#N)CCOc2ccccc2)n1	i	nt	i	14µM	nt	nt
Cc1ccc(-c2c(C#N)c(N)nc3c2CCCC3)o1	i	nt	i	?	nt	nt
CCCc1nnc(SCC(=O)N2CCCCC2C)n1CC1CCCO1 (configuration not stated)	i	i	i	i	i	i
O=P(/C(=N/O)Sc1ccccc1)(N1CCOCC1)N1CCOCC1	i	?	i	i	i	i
CN1CC=C2C(C#N)=C(N)C(C#N)(C#N)[C@H](c3cccs3)[C@H]2C1	i	-94	i	?	?	i
CN(C)CCN1C(=O)C(=O)/C(=C(/O)c2ccccc2)C1c1ccccc1F (configuration not stated)	i	?	i	17.8µM	i	i
Cc1ccc(C)c(Cn2nnc3c(=O)[nH]c(C4CCCN(C(=O)C5CCC5)C4)nc32)c1 (configuration not stated)	i	i	i	?	4.5µM	i
Cc1cc2ccccc2n1CCNC(=O)c1cccc(Cl)c1	nt	nt	nt	nt	nt	i
Cc1cccc(OCCCCc2c(C)n[nH]c2C)c1C	i	i	i	i	i	?
CC(=O)c1c(C)[nH]c(C(=O)N2CCN(c3ncccn3)CC2)c1C	i	i	i	i	i	i
CC1CCc2cc(F)ccc2N1C(=O)CSc1nnc2c3cc(F)ccc3n(C)c2n1 (configuration not stated)	i	i	i	i	i	i
COC(=O)c1ccc(OC)c(OC)c1Cl	nt	nt	i	nt	nt	nt
Cc1nc(Nc2ccccc2)sc1C	i	nt	i	16µM	nt	nt
Cc1ccc2[nH]c(=O)c(CN(Cc3ccc4c(c3)OCO4)Cc3nnnn3Cc3ccco3)cc2c1	i	i	?	25µM	i	i
COc1ccc(/C=C2/SC(=O)N(CCNC(=O)C3CCCN3C(=O)c3cccs3)C2=O)cc1 (configuration not stated)	i	-100	i	i	?	nt
C/C(=N\NC(=O)Cc1cccn1C)c1ccc2ccccc2c1	i	i	i	?	i	i
